{"source": "PubChem BioAssay AID651808", "about": "(Broad Institute, 2012)", "note": "Values joined by “and” are separate entries in the source; they are usually repeats but may differ in a detail not shown here. Equal entries are not always repeated. Records with an inconclusive call do not appear. Active and inactive are the calls of the source. No rule for the calls is given here."}
{"assay": "dose response, DH231 delta cqsS, luminescence, dry powder (AID 651808)", "settings": "V. cholerae DH231 delta cqsS, luxCDABE luminescence, 6 h; at 80 µM; test 2; stronger effect = higher value"}
{"smiles": "O=C(Cc1ccc(-c2ccccc2)cc1)NC1CCC1", "max activity (light induction)": "-12.2% (inactive)"}
{"smiles": "CC(C)NC(=O)Cc1ccc(-c2ccccc2)cc1", "max activity (light induction)": "-26.8% (inactive)"}
{"smiles": "CCC(C)NC(=O)Cc1ccc(-c2ccccc2)cc1", "note": "(centres undefined)", "max activity (light induction)": "-31.1% (inactive)"}
{"smiles": "COc1ccc(CC(=O)NC2CCCC2)cc1", "max activity (light induction)": "-4.11% (inactive)"}
{"smiles": "O=C(NCc1ccc(-c2ccccc2)cc1)C1CCCC1", "max activity (light induction)": "-17% (inactive)"}
{"smiles": "O=C(Cc1ccccc1F)NC1CCCC1", "max activity (light induction)": "0.357% (inactive)"}
{"smiles": "CCCn1nnnc1NCc1ccccc1Cl", "max activity (light induction)": "-58.8% (inactive)"}
{"smiles": "CCCn1nnnc1NCc1ccc(C(C)C)cc1", "max activity (light induction)": "-51.3% (inactive)"}
{"smiles": "O=C(Cc1ccccc1OC(F)(F)F)NC1CCCC1", "max activity (light induction)": "-14.6% (inactive)"}
{"smiles": "Cn1nnnc1NCc1ccc(N2CCCC2)cc1", "max activity (light induction)": "-32.9% (inactive)"}
{"smiles": "O=C(Cc1ccc(-c2ccccc2)cc1)NC1CCCC1", "max activity (light induction)": "-13.9% (inactive) and -5.11% (inactive)"}
{"smiles": "O=C(Cc1ccccc1Cl)NC1CCCC1", "max activity (light induction)": "-18.1% (inactive)"}
{"smiles": "O=C(Cc1ccccc1C(F)(F)F)NC1CCCC1", "max activity (light induction)": "-7.17% (inactive)"}
{"smiles": "CCn1nnnc1NCc1ccc(N2CCCC2)cc1", "max activity (light induction)": "-52.6% (inactive)"}
{"smiles": "CCC(CC)NC(=O)Cc1ccc(-c2ccccc2)cc1", "max activity (light induction)": "-17.5% (inactive)"}
{"smiles": "O=C(Cc1ccc(-c2ccccc2)cc1)NC1CCCCC1", "max activity (light induction)": "-14.6% (inactive)"}
{"smiles": "CCCn1nnnc1NCc1ccc(N2CCCC2)cc1", "max activity (light induction)": "-55.4% (inactive)"}
{"smiles": "O=C(Cc1cccc(OC(F)(F)F)c1)NC1CCCC1", "max activity (light induction)": "-5.92% (inactive)"}
{"smiles": "CCn1nnnc1NCc1ccc(C(C)C)cc1", "max activity (light induction)": "-41.8% (inactive) and -46.4% (inactive)"}
{"smiles": "O=C(Cc1cccc(F)c1)NC1CCCC1", "max activity (light induction)": "-4.2% (inactive)"}
{"smiles": "CC(C)c1ccc(CNc2nnnn2C)cc1", "max activity (light induction)": "-24.7% (inactive)"}
{"smiles": "O=C(Cc1ccc(-c2ccccc2)cc1)NC1CCOCC1", "max activity (light induction)": "-9.06% (inactive)"}
{"smiles": "CS(=O)(=O)c1ccc(CC(=O)NC2CCCC2)cc1", "max activity (light induction)": "-47.4% (inactive)"}
{"assay": "dose response, DH231 delta cqsS, luminescence, dry powder (AID 651808)", "settings": "V. cholerae DH231 delta cqsS, luxCDABE luminescence, 6 h; measured here: test 1 replicate run; at 80 µM; test 1; stronger effect = higher value"}
{"smiles": "CCCn1nnnc1NCc1ccc(C(C)C)cc1", "max activity (light induction)": "-24.4%"}
{"smiles": "Cn1nnnc1NCc1ccc(N2CCCC2)cc1", "max activity (light induction)": "-32.2%"}
{"smiles": "CCn1nnnc1NCc1ccc(N2CCCC2)cc1", "max activity (light induction)": "-42.4%"}
{"smiles": "CCCn1nnnc1NCc1ccc(N2CCCC2)cc1", "max activity (light induction)": "-46.1%"}
{"smiles": "CCn1nnnc1NCc1ccc(C(C)C)cc1", "max activity (light induction)": "-24.1% and -23.5%"}
{"smiles": "CCn1nnc(NCc2ccc(C)cc2)n1", "max activity (light induction)": "-23%"}
